Structures are written as SMILES. Hit rate of the full screen: of about 420,000 compounds, about 64,000 (15%) were called active. About 27% were inconclusive and are not listed. Calls come from the whole dose curve; as a rule, active = well fitted inhibition curve with a large enough effect; inconclusive = small, poorly fitted or top-dose-only effect; inactive = flat fitted curve, though single readings scatter. A selection follows. Entries that show only a call come without a potency.
Potency is the fitted concentration of half-maximal effect.

The nature of the test: qHTS for Inhibitors of human tyrosyl-DNA phosphodiesterase 1 (TDP1): qHTS in cells in absence of CPT. Note: nearly all actives have a fitted effect of over 55% in size. The conditions noted are these: DT40 Tdp1-/- hTDP1 cells, no CPT, ATP luminescence, 48 h; activity change, negative = growth inhibition: at 46.2 µM (top of the series). The gist of the method: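 A cellular qHTS used chicken DT40 cells lacking endogenous Tdp1 but carrying stably transfected human TDP1. Compounds were applied without camptothecin, and cell growth kinetics were judged by ATP-dependent luminescence after ≥48 hr.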
(In general: Quantitative high-throughput screening tests each substance at several concentrations.)
For `C/C(=N/NS(=O)(=O)c1ccccc1)c1ccc(NC(=O)C(F)(F)F)cc1`, the Potency entry is “inactive”.

`COc1ccc(CCn2c(=N)c(C(=O)NCc3ccco3)cc3c(=O)n4cccc(C)c4nc32)cc1`: the Potency is 11.6 µM (active).

Turning to `CC(C)CNC(=O)COC(=O)/C=C/c1ccccc1[N+](=O)[O-]`, the Potency result is “inactive”.

For `Cc1ccccc1-c1nnn(CC(=O)c2ccc(S(=O)(=O)N3CCCC3)cc2)n1`, the Potency result is “inactive”.

As to `CCOC(=O)c1c(SCC(=O)Nc2cccc(C)c2C)nc(=O)[nH]c1C`, the Potency entry is “inactive”.

For the compound `COc1ccc(-c2nc3sc(CCNC(=O)C(C)(C)C)c(C)n3n2)cc1`, the Potency was 23.1 µM (active).

`Cc1ccc(OCCCC(=O)Nc2ccc(S(=O)(=O)Nc3cc(C)nc(C)n3)cc2)cc1`: the Potency entry was “inactive”.

Regarding `CCN(CC)C(=O)c1nc[nH]c1C(=O)N(C)Cc1ccccc1`, the Potency result was “inactive”.

`CS(=O)(=O)c1ccc2nc(NC(=O)CN3CCCCCC3)sc2c1`: the Potency result is “inactive”.

For the compound `O=C(c1csnn1)N1CCC2(CCN(Cc3nccs3)CC2)CC1`, the Potency result was “inactive”.

For `CCCSc1ncc(Cl)c(C(=O)Nc2c(C(=O)Nc3ccccc3)oc3ccccc23)n1`, the Potency result is “inactive”.

Consider `CCn1nccc1C(=O)Nc1ccc(Cl)c(Cl)c1`, for which the Potency entry was “inactive”.

As for `Cn1nc(C(C)(C)C)c([N+](=O)[O-])c1C(N)=O`, the Potency result was “inactive”.

On to `Cc1ccc2cc(CCNC(=O)c3c(-c4ccccc4Cl)noc3C)c(=O)[nH]c2c1`, for which the Potency is 18.4 µM (active).

As for `COc1ccccc1CNC(=O)c1ccc(-n2c(C)cc3c2CCCC3)cc1`, the Potency is 14.6 µM (active).

With `Cc1nc2ccccc2n1CC(=O)N/N=C/c1cccs1`, the Potency result is “inactive”.

For `CCN(CC)C(=O)COc1coc(CN2CCN(Cc3ccccc3)CC2)cc1=O`, the Potency entry is “inactive”.

Turning to `C/C(=N\NC(=O)c1ccccc1F)c1ccccn1`, the Potency is 0.517 µM (active).

In the case of `COC(=O)CC1=NN(c2nc(C)cc(C)n2)C(=O)C1`, the Potency result is “inactive”.

Consider `CC(=O)Nc1ccc(S(=O)(=O)NC2(C(F)(F)F)C(=O)Nc3c2c(=O)[nH]c(=O)n3Cc2ccccc2)cc1` (stereo not drawn), for which the Potency entry is “inactive”.

For the compound `Cc1ccc(NC(=O)c2cc3ccccc3o2)cc1`, the Potency entry was “inactive”.

Consider `Cc1cccc(C)c1-n1c(C)cc(/C=C2\C(=O)NN(c3ccccc3)C2=O)c1C`, for which the Potency result was “inactive”.

Turning to `COc1ccc(N(CC(=O)N/N=C/c2cccc3c2OCCO3)S(=O)(=O)c2ccc(NC(C)=O)cc2)cc1`, the Potency entry is “inactive”.

For `CCOc1ncccc1C(=O)NNC(=O)c1cccc(S(=O)(=O)Nc2ccccc2OC)c1`, the Potency entry is “inactive”.

With `Cc1ccccc1NC(=O)Cc1nc(COC(=O)c2ccc(C(F)(F)F)cc2)cs1`, the Potency entry was “inactive”.

As for `COc1cc(F)c(C2=CC(=O)CC(C)(C)C2)cc1F`, the Potency entry was “inactive”.

As to `CCOC(=O)CSc1nnc(NC(=O)c2cccc(S(=O)(=O)N3CCCC3)c2)s1`, the Potency entry is “inactive”.

With `N/C(=N\c1nc2ccccc2o1)NC(=O)C(Cc1ccccc1)N1C(=O)c2ccccc2C1=O` (stereo not drawn), the Potency result was “inactive”.

`CC(C)(C)c1csc(NC2=NS(=O)(=O)c3ccccc32)n1`: the Potency entry is “inactive”.

As for `COc1ccc(N2CC(C(=O)NCCS(=O)(=O)N3CCN(c4ccccc4)CC3)CC2=O)cc1` (stereo not drawn), the Potency entry is “inactive”.

Consider `CCCn1c(C)cc(/C=C(\C#N)C(=O)OCC(=O)N(C)c2c(N)n(Cc3ccccc3)c(=O)[nH]c2=O)c1C`, for which the Potency result was “inactive”.

In the case of `Cc1ccc(S(=O)(=O)N[C@H]2CCC[C@@H]2O)cc1`, the Potency entry was “inactive”.

On to `O=C(Nc1cc(C(F)(F)F)ccc1Cl)c1cc(C2CC2)on1`, for which the Potency result is “inactive”.

`COc1ccccc1NC(=O)c1ccc(N2CC3CC(C2)c2cccc(=O)n2C3)c(NC(=O)c2cccnc2)c1` (stereo not drawn): the Potency result is “inactive”.

Turning to `O=C1C=CC(=O)N1c1ccc(N2CCCCC2)cc1`, the Potency is 1.16 µM (active).

`C=CCNc1cnn(-c2ccc(C)cc2)c(=O)c1Cl`: the Potency entry is “inactive”.

With `S=C(NCc1ccc2c(c1)OCO2)NCc1ccco1`, the Potency entry is “inactive”.

As for `CCOc1ccc(S(=O)(=O)N2CCCCCC2)c2ccccc12`, the Potency entry is “inactive”.

In the case of `CCC(=O)Nc1nnc(S(=O)(=O)N(CC(C)C)c2ccccc2)s1`, the Potency entry is “inactive”.

As to `Cc1nn(CC(=O)N2CCN(c3cccc(C(F)(F)F)c3)CC2)c(=O)c2cc3sccc3n12`, the Potency result is “inactive”.

As to `COc1ccc(CCN2CC(C(=O)OCC(=O)NCc3ccccc3Cl)CC2=O)cc1OC` (stereo not drawn), the Potency result was “inactive”.

`CN(CCO)c1ccc(/C=N/Nc2nncc3ccccc23)cc1`: the Potency was 14.6 µM (active).

Consider `NC(=O)Cc1ccc2c(c1)[nH]c1ccccc12`, for which the Potency entry was “inactive”.

For the compound `COc1ccc(C2=NN(C(C)=O)C(c3ccccc3)C2)cc1` (stereo not drawn), the Potency result was “inactive”.

As for `COCCCN1C(=O)c2ccc(C(=O)OCC(=O)NCc3ccccc3OC)cc2C1=O`, the Potency result was “inactive”.

As to `CN(C)CCCOc1ccc(-c2ccc3nccn3c2)cn1`, the Potency entry was “inactive”.

With `NC(=O)c1ccsc1NC(=O)COC(=O)Cc1n[nH]c(=O)c2ccccc12`, the Potency entry was “inactive”.

In the case of `C=CC(=O)Nc1ccc(Nc2ccnc(Nc3ccc(N4CCN(C)CC4)cc3)n2)cc1`, the Potency result was “inactive”.

For `O=C(C1CCC1)N1CCN(c2ccccc2)CC1`, the Potency result was “inactive”.

For `COc1ccc(/C=C(\C#N)c2c[nH]c3ccccc23)cc1`, the Potency was 0.651 µM (active).

For `COc1ccc2nc(Nc3nc(-c4cc5ccccc5oc4=O)cs3)sc2c1`, the Potency is 11.6 µM (active).

With `CC(N)(C(=O)O)c1ccc(-c2nn[nH]n2)cc1` (stereo not drawn), the Potency result was “inactive”.

For the compound `Cn1c(=O)oc2cc(S(=O)(=O)NCCC(=O)NCc3ccccc3Cl)ccc21`, the Potency entry was “inactive”.

As for `CC(C)(C)c1ccc(C(=O)C[n+]2cccc3cc(Cl)ccc32)cc1`, the Potency is 4.47 µM (active).

For `Oc1ccc(-c2cccc(-c3ccc(O)cc3)c2)cc1`, the Potency entry was “inactive”.

With `CC(C)OC(=O)c1cc(NC(=O)C2C3CCC(O3)C2C(=O)O)cc(C(=O)OC(C)C)c1` (stereo not drawn), the Potency result was “inactive”.

For `CCOC(=O)c1[nH]c2c(c1C)C(=O)CC(c1ccc(N(C)C)cc1)C2` (stereo not drawn), the Potency is 13 µM (active).

Turning to `O=[N+]([O-])c1ccc(NS(=O)(=O)c2ccccc2)c(Cl)c1`, the Potency is 20.6 µM (active).

Regarding `COc1cccc(N2C(=O)CC(N3CCN(S(=O)(=O)c4ccccc4)CC3)C2=O)c1` (stereo not drawn), the Potency result is “inactive”.

On to `COc1cccc(C(=O)NNC(=O)c2cccc(F)c2)c1`, for which the Potency entry was “inactive”.

With `NS(=O)(=O)c1ccc(CNC(=O)c2cc(S(=O)(=O)N3CCOCC3)ccc2N2CCCC2)cc1`, the Potency entry is “inactive”.

Turning to `CCOC(=O)C1CCCN(C(=O)c2ccc3c(c2)sc2nc(-c4ccc(CC)cc4)cn23)C1` (stereo not drawn), the Potency is 5.17 µM (active).

As for `O=C(COC(=O)C12CC3CC(CC(O)(C3)C1)C2)NC12CC3CC(CC(C3)C1)C2`, the Potency result is “inactive”.

In the case of `Nc1scc[n+]1Cc1cccc2cccnc12`, the Potency result was “inactive”.

Regarding `CC1CCc2c(sc3nc4n(c(=O)c23)CCS4)C1` (stereo not drawn), the Potency entry was “inactive”.

As to `COC(=O)[C@]1(CC(C)C)N[C@H](c2ccc(SC3CCCCC3)cc2)[C@@H]2C(=O)N(C)C(=O)[C@@H]21`, the Potency is 23.1 µM (active).

`O=C(Nc1cccc(S(=O)(=O)N2CCCCC2)c1)c1ccc2c(c1)OCO2`: the Potency was 16.4 µM (active).

With `COc1ccccc1CNC(=O)COC(=O)CNS(=O)(=O)c1ccc(NC(C)=O)cc1`, the Potency entry was “inactive”.

For `COc1ccc(OC)c(C(O)c2nc3ccccc3n2C)c1` (stereo not drawn), the Potency entry was “inactive”.

For `O=c1cnnc(Nc2ccccc2)[nH]1`, the Potency entry was “inactive”.

Regarding `CCOC(=O)N1CCN(S(=O)(=O)c2cc3c(cc2C)NC(=O)CO3)CC1`, the Potency result was “inactive”.

`COc1ccc(-c2cc(C(F)(F)F)n3nc(-c4ccccc4)cc3n2)cc1OC`: the Potency was 16.4 µM (active).

With `Cn1c(=O)[nH]c(=O)c2c1[nH]c(=S)n2Cc1ccccc1`, the Potency entry was “inactive”.

On to `Cc1c(Cc2ccccc2)c(=O)oc2cc(OCC(N)=O)ccc12`, for which the Potency result is “inactive”.

Consider `Cc1ccc(C)c(OCC(=O)Nc2sc3c(c2C#N)CCCC3)c1C`, for which the Potency was 9.2 µM (active).

As for `O=c1[nH][nH]c(=O)c2cc(N3CCCC3)ccc12`, the Potency result was “inactive”.

Regarding `O=C(COc1ccccc1)NCc1ccc2c(c1)OCO2`, the Potency result is “inactive”.

On to `O=C1CCCc2c1[nH]c1ccc(Br)cc21`, for which the Potency result is “inactive”.

In the case of `CC(C)CC1(C)NC(=O)N(CC(=O)Nc2ccc3c(c2)OCCO3)C1=O` (stereo not drawn), the Potency result was “inactive”.

With `O=C1/C(=C\c2ccc(O)cc2)CCC1CNc1ccc(Cl)cc1` (stereo not drawn), the Potency is 3.26 µM (active).

Take `CCCNC(=O)c1c(Cl)cnn1-c1ccc(C)cc1`: the Potency entry was “inactive”.

Turning to `CCCC(=O)Nc1nnc(-c2ccccc2)o1`, the Potency result is “inactive”.

On to `CN(c1ccc(O)cc1)c1nc(-c2cccnc2)cs1`, for which the Potency entry is “inactive”.

As for `COC(=O)c1sc(N)c(C(=O)OC)c1COC(=O)CNS(=O)(=O)c1ccc(C)cc1`, the Potency result was “inactive”.

As to `C/C(=N\NC(=O)Cc1ccc(Cl)cc1)c1ccccn1`, the Potency is 2.31 µM (active).

`COc1cc(C(=O)Nn2c(O)c(C3=c4ccccc4=NC3=O)sc2=S)ccc1O`: the Potency result was “inactive”.

Take `C[C@@H]1ON(C)[C@H]2C[C@H]3c4cc(N5CCN(C)CC5)ccc4CCN3C(=O)[C@@H]12`: the Potency result is “inactive”.

Take `Cc1sc2c(c1C)c(=O)n(-c1ccccc1)c(=O)n2CC(=O)NCC1CCCO1` (stereo not drawn): the Potency result was “inactive”.

For `Cc1ccc(C(=O)NC2CC(C)(C)NC(C)(C)C2)c(C)c1`, the Potency result is “inactive”.

Consider `CCCCCCCCCCOC(=O)Cn1c(COc2cccc(OC)c2)[n+](C)c2ccccc21`, for which the Potency is 2.31 µM (active).

On to `Cc1ccccc1CSc1nnc(-c2cccnc2)n1N`, for which the Potency entry is “inactive”.

Regarding `CN(C(=O)c1cccc(NC(=O)Cc2ccc(NC(=O)C3CCCN(C(=O)C4CC4)C3)cc2)c1)C1CC1` (stereo not drawn), the Potency result was “inactive”.

On to `Cc1cc(C)c(C#N)c(SCC(=O)Nc2ccccc2)n1`, for which the Potency entry is “inactive”.

Turning to `NC(=O)C1CCN(C(=O)/C(=C/c2ccco2)NC(=O)c2ccccc2)CC1`, the Potency result is “inactive”.

As to `COCCn1c(C)cc(C(=O)COC(=O)/C=C/c2cccc(OC)c2)c1C`, the Potency result was “inactive”.

On to `CC(C(=O)O)c1ccc(C2CCCCC2)c2ccccc12` (stereo not drawn), for which the Potency result was “inactive”.

On to `Cc1ccccc1Nc1nnc(C)c(=O)[nH]1`, for which the Potency result was “inactive”.

On to `O=C(NCc1ccccc1)C(c1ccc(F)cc1)N1CCN(C(=O)C2CCCO2)CC1` (stereo not drawn), for which the Potency entry is “inactive”.

On to `Cc1nonc1NC(=O)c1ccccc1Br`, for which the Potency entry was “inactive”.

In the case of `Nn1c(SCC(=O)Nc2ccc3c(c2)CCC3)nnc1C1CC1`, the Potency entry is “inactive”.

With `Cc1ccc(S(=O)(=O)c2nnn3c2nc(N2CCN(c4ccccc4F)CC2)c2cc(Cl)ccc23)cc1C`, the Potency result was “inactive”.

For `COc1cccc(OC)c1C(=O)NC(=S)NCc1ccco1`, the Potency result is “inactive”.

For `CCOC(=O)N1CCC(NC(=O)Cn2cc3c(n2)CCCCC3)CC1`, the Potency entry was “inactive”.

These data come from PubChem BioAssay AID686978 (National Center for Advancing Translational Sciences (NCATS), 2013).
